# Reference: the supplement of paper PMC8728848
# The entries come from a sample that favours the strongest signals as a whole.
# Experiments:
# Experiment in all cases: glycan array binding signal (z-score within array); higher = stronger binding
# Conditions in all cases: glycan notation: IUPAC condensed, linker removed
# [1] = target: GlcNAc(a1-4)Gal(b1-3)GlcNAc
# Method in brief: (§1)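 Glycan array data came from 3228 arrays in the Consortium for Functional Glycomics database, and only arrays with an available protein sequence were kept. Glycan names were put into IUPAC-condensed notation, and columns mapping to the same glycan were averaged. The binding signal is a within-array Z-score, averaged across arrays of one protein sequence run at different concentrations or buffers and across linkers. A negative Z-score can be read as non-binding.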
# [2] = target: GlcNAc(b1-2)[GlcNAc(b1-4)]Man(a1-3)[GlcNAc(b1-2)Man(a1-6)]Man(b1-4)GlcNAc(b1-4)GlcNAc
# Method in brief: as §1
# [3] = target: GlcNAc(b1-3)Gal(b1-3)GalNAc
# Method in brief: as §1
# [4] = target: GlcNAc(b1-3)Gal(b1-4)GlcNAc(b1-3)Gal(b1-4)GlcNAc(b1-2)Man(a1-3)[GlcNAc(b1-3)Gal(b1-4)GlcNAc(b1-3)Gal(b1-4)GlcNAc(b1-2)Man(a1-6)]Man(b1-4)GlcNAc(b1-4)[Fuc(a1-6)]GlcNAc
# Method in brief: as §1
# [5] = target: GlcNAc(b1-3)Gal(b1-4)GlcNAc(b1-6)[Gal(b1-3)]GalNAc
# Method in brief: as §1
# [6] = target: GlcNAc(b1-3)Gal(b1-4)GlcNAc(b1-6)[GlcNAc(b1-3)]Gal(b1-4)GlcNAc
# Method in brief: as §1
# [7] = target: GlcNAc(b1-4)Gal(b1-4)GlcNAc
# Method in brief: as §1
# [8] = target: GlcNAc(b1-4)GlcNAc(b1-4)GlcNAc(b1-4)GlcNAc(b1-4)GlcNAc
# Method in brief: as §1
# [9] = target: GlcNAc(b1-6)GalNAc
# Method in brief: as §1
# [10] = target: Kdn(a2-3)Gal(b1-4)GlcNAc
# Method in brief: as §1
# [11] = target: Man(a1-2)Man(a1-2)Man(a1-3)Man
# Method in brief: as §1
# [12] = target: Man(a1-2)Man(a1-3)[Man(a1-2)Man(a1-6)]Man(a1-6)[Man(a1-2)Man(a1-2)Man(a1-3)]Man(b1-4)GlcNAc(b1-4)GlcNAc
# Method in brief: as §1
# [13] = target: Man(a1-2)Man(a1-6)[Man(a1-3)]Man(a1-6)[Man(a1-2)Man(a1-2)Man(a1-3)]Man(b1-4)GlcNAc(b1-4)GlcNAc
# Method in brief: as §1
# [14] = target: Neu5Ac(a2-3)Gal(b1-3)GalNAc(b1-3)Gal(a1-4)Gal(b1-4)Glc
# Method in brief: as §1
# [15] = target: Neu5Ac(a2-3)Gal(b1-3)GlcNAc(b1-6)GalNAc
# Method in brief: as §1
# [16] = target: Neu5Ac(a2-3)Gal(b1-3)GlcNAc6S
# Method in brief: as §1
# [17] = target: Neu5Ac(a2-3)Gal(b1-4)GlcNAc(b1-3)Gal
# Method in brief: as §1
# [18] = target: Neu5Ac(a2-3)Gal(b1-4)[Fuc(a1-3)]GlcNAc(b1-2)Man
# Method in brief: as §1
# [19] = target: Neu5Ac(a2-3)Gal(b1-4)[Fuc(a1-3)]GlcNAc(b1-6)[Neu5Ac(a2-3)Gal(b1-3)]GalNAc
# Method in brief: as §1
# [20] = target: Neu5Ac(a2-3)GalNAc
# Method in brief: as §1
# [21] = target: Neu5Ac(a2-6)Gal
# Method in brief: as §1
# [22] = target: Neu5Ac(a2-6)Gal(b1-4)GlcNAc(b1-2)[Neu5Ac(a2-6)Gal(b1-4)GlcNAc(b1-6)]Man(a1-6)[Neu5Ac(a2-6)Gal(b1-4)GlcNAc(b1-2)Man(a1-3)][GlcNAc(b1-4)]Man(b1-4)GlcNAc(b1-4)GlcNAc
# Method in brief: as §1
# [23] = target: Neu5Ac(a2-6)Gal(b1-4)GlcNAc(b1-3)Gal(b1-4)GlcNAc(b1-2)Man(a1-3)[Neu5Ac(a2-6)Gal(b1-4)GlcNAc(b1-3)Gal(b1-4)GlcNAc(b1-2)Man(a1-6)]GalNAc
# Method in brief: as §1
# [24] = target: Neu5Ac(a2-8)Neu5Ac(a2-3)Gal(b1-3)GalNAc(b1-4)[Neu5Ac(a2-3)]Gal(b1-4)Glc
# Method in brief: as §1
# [25] = target: Neu5Ac(a2-8)Neu5Ac(a2-3)Gal(b1-3)GalNAc(b1-4)[Neu5Ac(a2-8)Neu5Ac(a2-3)]Gal(b1-4)Glc
# Method in brief: as §1
# [26] = target: Neu5Gc(a2-6)Gal(b1-4)GlcNAc
# Method in brief: as §1
# [27] = target: Neu5Gc(a2-8)Neu5Gc(a2-3)Gal(b1-4)GlcNAc
# Method in brief: as §1
# [28] = target: Neu5Gc(a2-8)Neu5Gc(a2-3)Gal(b1-4)GlcNAc(b1-3)Gal(b1-4)GlcNAc
# Method in brief: as §1
# [29] = target: Neu5Gc(a2-8)Neu5Gc(a2-6)Gal(b1-4)GlcNAc
# Method in brief: as §1
binder,measurement,setting,value
"CBP21 (Serratia marcescens), O83009 (protein) MNKTSRTLLSLGLLSAAMFGVSQQANAHGYVESPASRAYQCKLQLNTQCGSVQYEPQSVEGLKGFPQAGPADGHIASADKSTFFELDQQTPTRWNKLNLKTGPNSFTWKLTARHSTTSWRYFITKPNWDASQPLTRASFDLTPFCQFNDGGAIPAAQVTHQCNIPADRSGSHVILAVWDIADTANAFYQAIDVNLSK",glycan array binding signal (z-score),[1],0.503
same,glycan array binding signal (z-score),[2],-0.435
same,glycan array binding signal (z-score),[3],0.04
same,glycan array binding signal (z-score),[4],3.08
same,glycan array binding signal (z-score),[5],-0.256
same,glycan array binding signal (z-score),[6],-1.31
same,glycan array binding signal (z-score),[7],0.145
same,glycan array binding signal (z-score),[8],0.729
same,glycan array binding signal (z-score),[9],-0.697
same,glycan array binding signal (z-score),[10],-0.42
same,glycan array binding signal (z-score),[11],-0.437
same,glycan array binding signal (z-score),[12],2.53
same,glycan array binding signal (z-score),[13],0.074
same,glycan array binding signal (z-score),[14],1.24
same,glycan array binding signal (z-score),[15],0.458
same,glycan array binding signal (z-score),[16],-0.561
same,glycan array binding signal (z-score),[17],-0.019
same,glycan array binding signal (z-score),[18],-1.42
same,glycan array binding signal (z-score),[19],-0.314
same,glycan array binding signal (z-score),[20],-0.582
same,glycan array binding signal (z-score),[21],0.109
same,glycan array binding signal (z-score),[22],0.063
same,glycan array binding signal (z-score),[23],2.96
same,glycan array binding signal (z-score),[24],4
same,glycan array binding signal (z-score),[25],0.155
same,glycan array binding signal (z-score),[26],0.755
same,glycan array binding signal (z-score),[27],-0.788
same,glycan array binding signal (z-score),[28],0.62
same,glycan array binding signal (z-score),[29],0.37
